Measurements reported in PubChem BioAssay AID1347135 (National Center for Advancing Translational Sciences (NCATS), 2019).
This is one part of the list. Inconclusive results are not listed. The source made the active and inactive calls. Calls follow the shape of the dose curve; as a rule, active = well fitted inhibition curve with a large enough effect; inconclusive = small, poorly fitted or top-dose-only effect; inactive = flat fitted curve, though single readings scatter.

Experiment: qHTS of pediatric cancer cell lines to identify multiple opportunities for drug repurposing: Orthogonal 3D viability screen for SK-N-SH cells
Conditions: SK-N-SH 3D spheroid viability, PI/Hoechst imaging, 72 h
Text: Drug repurposing or repositioning has been offered as a strategy for drug development in oncology programs. This approach has special potential for childhood cancers and other rare or orphan diseases, where the expected return on new drug development has been a disincentive to pharmaceuticals. […] In this project we exploit the poly-pharmacology of drugs to discover new indications via phenotypic screening of a panel of 19 well-characterized cell lines derived from solid tumors seen in children and adolescents. The goal is to identify approved drugs with previously unrecognized anticancer properties that has the potential to reveal new mechanisms and biological processes involved in carcinogenesis or drug resistance. We employed a titration-based paradigm (quantitative high-throughput screening or qHTS), where all compounds were tested at multiple concentrations for their effect on cell viability. Concentration-response curves (CRCs) were derived directly from the primary screen, and both potency and efficacy values were used to identify compounds with robust bioactivity profiles. […] These two assays will be used to validate active compounds and assess the correlation of compound's potency in 2D vs 3D cultures on selected cell lines. Assay Submitter: Nathalia J. Martinez, National Center for Advancing Translational Sciences, National Institutes of Health, Rockville, MD, USA; email: natalia.martinez@nih.gov Shen, M et al. Quantitative high-throughput phenotypic screening of pediatric cancer cell lines identifies multiple opportunities for drug repurposing. Oncotarget 2017 Dec 19;9(4):4758-4772. PMID 29435139.
The cells were obtained from University of North Carolina (UNC), Pediatric Preclinical Testing Program (PPT), and Coriell Institute (CI). qHTS viability in 3D culture: Cells were assayed in phenol red-free growth media at a density of 1,000 cells/well, with the exception of Daoy, and SH-N-SH which were assayed at 1,500 cells/ well. Thirty muL of cells were dispensed into 384-well, ULA, round bottom plates (Corning) using a Multidrop dispenser. Plates were spun down at 1,000 rpm for 1 min and incubated at 37 degrees C, 5% CO2, under a humidified atmosphere for either 24 (Daoy) or 48 hours (all other cell lines) to allow spheroid formation. Ninety-two nanoliter of compounds and controls (neutral control DMSO or positive control bortezomib at final concentrations of 0.5 µM) were subsequently transferred via GNF Pintool. Plates were sealed using a breathable seal (Diversified Biotech, Dedham, MA) and incubated for 72 hours at 37 degrees C. Spheroid viability was first determined by high-content imaging using Hoechst 33342 and Propidium Iodide (PI, ThermoFisher Scientific), followed by addition of CellTiter-Glo 3D (Promega). Specifically, 3 µL/well of PBS containing a 1:500 dilution of both dyes was dispensed using Multidrop. Dyes were incubated for 1 hour before imaging using the Celigo Image Cytometer. Then, 20 µl of CellTiter-Glo 3D were added per well. Plates were incubated for 30 min at RT on a VWR microplate shaker (300 rpm) and analyzed for luminescence intensity using a ViewLux High-throughput CCD imager equipped with clear filters. Image analysis was done using the Celigo Tumorsphere 1+2+3 application software as previously described. […] The data were exported to Excel, and the average fluorescent intensities were used to calculate the ratio of PI over Hoechst, which was used to quantify viability. […]
For CC1(C)O[C@@H]2C[C@@H]3[C@H]4C[C@@H](F)C5=CC(=O)C=C[C@]5(C)[C@@]4(F)[C@@H](O)C[C@]3(C)[C@]2(C(=O)CO)O1, the Potency was 456 nM (active). For CC(NCc1ccc2c(c1)nc(NC(=O)c1ccc(-c3cn[nH]c3)s1)n2CC(C)(C)O)C(C)(C)C (stereo not given), the Potency was 204 nM (active). With COC(=O)Nc1nc2ccc(Sc3ccccc3)cc2[nH]1 the Potency was 1620 nM (active). With CC[C@]1(O)C[C@@H]2CN(CCc3c([nH]c4ccccc34)[C@@](C(=O)OC)(c3cc4c(cc3OC)N(C)[C@H]3[C@@](O)(C(=O)OC)[C@H](OC(C)=O)[C@]5(CC)C=CCN6CC[C@]43[C@@H]65)C2)C1 the Potency was 90.9 nM (active). With CC[C@H]1CN2CCc3cc(OC)c(OC)cc3[C@@H]2C[C@@H]1C[C@H]1NCCc2cc(OC)c(OC)cc21 the Potency was 72.2 nM (active).
